The source made the active and inactive calls.

Here are results for 16 compounds from PubChem BioAssay.

A short description of assay [1]: compound effects on lung adenocarcinoma cell viability – A549, calcein-AM fluorescence, 48 h, basal, profiling panel (AID 1162). The settings on record: higher = more signal.
Assay [2] in a line: compound effects on differentiated 3T3-L1 adipocyte viability – cell-based, 3T3-L1 adipocytes, calcein-AM fluorescence, 48 h, basal, profiling panel (AID 1163). The settings on record: 3T3-L1 adipocytes viability, higher = more signal.
Assay [3] can be described thus: compound effects on hepatocellular carcinoma cell viability – HepG2, calcein-AM fluorescence, 48 h, basal, profiling panel (AID 1164). The settings on record: higher = more signal.
Assay [4] can be described thus: compound effects on multiple myeloma cell viability – MM1S, calcein-AM fluorescence, 48 h, basal, profiling panel (AID 1165).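 Also: viability of MM1S multiple myeloma cells under basal unstimulated conditions.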 The settings on record: higher = more signal.
A short description of assay [5]: calcein-AM signal in unstimulated myeloma cells – cell-based, calcein-AM fluorescence, 48 h, PK04 Diversity Set, profiling panel (AID 1166).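 Also: cells grown under basal conditions without added stimulus.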 The settings on record: RPMI8226 myeloma viability, higher = more signal.
The nature of assay [6]: JC-1 mitochondrial signal, unstimulated HepG2 cells – cell-based, JC-1 fluorescence, 24 h, 100 nL compound, profiling panel (AID 1167). The settings on record: HepG2 mitochondrial potential, higher = more signal.
Assay [7] is described as follows: JC-1 mitochondrial signal, unstimulated adipocytes – cell-based, JC-1 fluorescence, 3T3-L1 adipocytes, 24 h, 100 nL compound, profiling panel (AID 1168). The settings on record: JC-1 mitochondrial fluorescence, higher = more signal, called active from +8 up or from −8 down.
The nature of assay [8]: JC-1 mitochondrial signal, unstimulated myeloma cells – cell-based, JC-1 fluorescence, RPMI8226, 24 h, 100 nL compound, profiling panel (AID 1169). The settings on record: JC-1 mitochondrial potential fluorescence, higher = more signal.
Assay [9] in a line: JC-1 mitochondrial signal, unstimulated MM1S myeloma – cell-based, JC-1 fluorescence, 24 h, 100 nL compound, profiling panel (AID 1170). The settings on record: MM1S mitochondrial potential, higher = more signal.
Assay [10] is described as follows: resazurin metabolic signal in A549 cells – cell-based, resazurin fluorescence, 24 h, PK04 Diversity Set, profiling panel (AID 1171). The settings on record: A549 viability, higher = more signal, called active from +8 up or from −8 down.
Also: test concentration not given here.

Consider `CCCC[C@@H](O)C1=C(COc2ccccc2)Cn2c(=O)n(-c3ccccc3)c(=O)n2[C@H]1CO`, for which the z-score in assay [1] was 0.753; in assay [2], 0.409; in assay [3], -0.0994; in assay [4], 0.356; in [5], -1.02; in [6], -0.368. The z-score was 0.334 (inactive) in [7], 0.42 in [8], 0.277 in assay [9] and -0.515 (inactive) in [10].

On to `C[N+](C)(C)CCCCCCNC(=O)[C@H]1C[C@H]2C(=O)N3CCC[C@H]3C(=O)N2[C@H]1c1cccc(OCCO)c1`, for which the z-score is -0.538 in assay [1]; -1.25 in assay [2]; -0.684 in [3]; 0.429 in assay [4]; 0.512 in assay [5]; -1.68 in assay [6]. Also, the z-score in assay [7] is -0.416 (inactive); in assay [8], -0.173; in assay [9], -0.167; in assay [10] it was 0.558 (inactive).

Regarding `CC1CC/C=C\[C@H]2OC34C=CCN(c5ccc(Cl)cc5)C(=O)[C@H]3N(C(CO)C(C)C)C(=O)[C@]4(C)C2C(=O)O1` (stereo not given in full), the z-score is 0.109 in assay [1]; -1.06 in assay [2]; 0.453 in assay [3]; 0.955 in assay [4]; -0.105 in [5]; -0.174 in assay [6]. Also, the z-score in [7] was -0.21 (inactive); in assay [8], -0.362; in assay [9], 0.00224; in assay [10], -0.392 (inactive).

In the case of `COc1ccccc1CN1C(=O)c2ccccc2[C@@H](C(=O)NCC(C)C)[C@@H]1c1ccc(CO)cc1`, the z-score in assay [1] was 0.467; in assay [2] it was 0.796; in assay [3], 0.306; in assay [4] it was 0.869; in assay [5], -2.01; in [6], 0.962. In addition, the z-score in [7] was -1.09 (inactive); in [8], 0.398; in assay [9], 0.544; in assay [10], -0.624 (inactive).

Turning to `CCCN1C(=O)[C@@H]2Cc3c([nH]c4ccccc34)[C@@H](c3cccc(O)c3)N2C1=O`, the z-score was -0.362 in assay [1]; 0.407 in [2]; -1.81 in assay [3]; 0.342 in assay [4]; -0.178 in assay [5]; -1.45 in assay [6]. Besides, the z-score was 0.137 (inactive) in [7], -0.137 in assay [8], -0.211 in assay [9] and 0.264 (inactive) in assay [10].

As to `O=C1O[C@H](c2ccccc2)[C@H](c2ccccc2)N2[C@H]1[C@@H](C(=O)NC[C@H](O)c1ccccc1)[C@]1(C(=O)Nc3ccccc31)[C@H]2c1ccccc1OCCO`, the z-score in [1] was -1.78; in [2] it was 0.559; in assay [3] it was -5.16; in assay [4], -3.38; in [5], -4.61; in assay [6], -2.92. Moreover, the z-score in assay [7] was 2.95 (inactive); in assay [8], -1.15; in assay [9], -2.19; in [10], -3.12 (inactive).

In the case of `O=C1OCCC=C[C@H]2OC34C=CCN(Cn5nnc6ccccc65)C(=O)[C@H]3N(CCCCCO)C(=O)[C@@H]4C12` (stereo not given in full), the z-score is -0.0295 in assay [1]; 0.43 in assay [2]; 0.293 in [3]; 1.75 in assay [4]; 0.723 in assay [5]; 0.742 in assay [6]. Moreover, the z-score in assay [7] is 0.117 (inactive); in [8], 0.0919; in [9], -1.19; in [10], -0.605 (inactive).

As to `C[N+](C)(C)CCCC[C@@H]1NC(=O)[C@H]2C[C@@H](C(=O)NCCCCCCN)[C@@H](c3cccc(OCCO)c3)N2C1=O`, the z-score is -0.535 in [1]; 0.875 in [2]; -0.997 in assay [3]; 0.179 in assay [4]; 1.07 in [5]; -1.01 in assay [6]. The z-score was -0.547 (inactive) in assay [7], -0.0252 in [8], -0.154 in assay [9] and -0.871 (inactive) in assay [10].

As to `OCCCC1=CC(c2cccs2)N(Cc2cccc(OC(F)(F)F)c2)CC1` (stereo not given), the z-score was -0.686 in assay [1]; -0.777 in assay [2]; -1.13 in assay [3]; -3.3 in [4]; -3.79 in assay [5]; -1.24 in assay [6]. The z-score in assay [7] is -1.13 (inactive); in [8] it was -0.733; in assay [9], 0.478; in assay [10], 0.397 (inactive).

Take `CC(C)C(CO)N1C(=O)[C@@H]2[C@H]3C(=O)OCC=C[C@H]3OC23C=CCN(Cn2nnc4ccccc42)C(=O)[C@@H]13` (stereo not given in full): the z-score in assay [1] is -0.746; in assay [2], -0.191; in assay [3] it was -0.751; in assay [4], 0.48; in [5] it was -0.653; in assay [6] it was -0.578. Also, the z-score in assay [7] was -0.373 (inactive); in assay [8] it was 0.432; in assay [9], 0.281; in assay [10], -0.274 (inactive).

Turning to `C=C(/C(=C/C[C@@H](OC(=O)c1ccncc1)c1cccc(OCCO)c1)c1cc(C(=O)OC)ccc1OC)C(C)C`, the z-score in [1] was 1.49; in assay [2], 0.358; in assay [3], 1.21; in assay [4] it was -2.98; in [5] it was -2.77; in assay [6] it was 2.71. Also, the z-score in [7] was 0.544 (inactive); in assay [8], -0.303; in assay [9], -1.02; in assay [10] it was 0.804 (inactive).

Regarding `C=CC[C@]1(C(=O)NCC(O)CO)N=C(c2ccc(OCCCO)cc2)O[C@H]1c1ccccc1N=[N+]=[N-]` (stereo not given in full), the z-score was -0.402 in assay [1]; 0.864 in assay [2]; -0.735 in [3]; -1.16 in [4]; 0.736 in [5]; -0.285 in assay [6]. Moreover, the z-score in assay [7] is 0.13 (inactive); in [8] it was -0.49; in assay [9] it was 0.857; in assay [10], 0.702 (inactive).

Consider `CC(C)NC(=O)[C@@]1(Cc2ccccc2I)c2ccccc2C(=O)N(Cc2ccccc2C(F)(F)F)[C@H]1c1ccc(CO)cc1`, for which the z-score was 0.325 in [1]; 1.77 in assay [2]; 0.289 in [3]; -1.43 in assay [4]; -1.66 in assay [5]; 0.347 in assay [6]. The z-score in [7] was 0.536 (inactive); in assay [8], -0.476; in assay [9], 0.749; in [10] it was 0.444 (inactive).

As for `C[C@@]1([C@@H](NC(=O)c2cccs2)c2ccc(-c3ccccc3)cc2)C[C@H]1C1CCCCC1`, the z-score was -1.23 in assay [1]; 0.437 in [2]; -0.644 in [3]; -2.17 in [4]; -4.43 in assay [5]; -0.734 in [6]. In addition, the z-score in assay [7] was 0.395 (inactive); in [8], -0.843; in assay [9], -1.09; in [10] it was 2.26 (inactive).

`C=CCN1C(=O)[C@@]2(O[C@@H](CCn3cc([C@H](O)c4ccccc4)nn3)[C@H]([Si](C)(C)c3ccc(OC)cc3)[C@H]2C)c2cc(NC(=O)c3ccc(OC)cc3)ccc21`: the z-score is -0.219 in assay [1]; -0.143 in [2]; -0.671 in assay [3]; -1.84 in [4]; -1.69 in [5]; -0.117 in assay [6]. Also, the z-score in assay [7] is -1.06 (inactive); in assay [8], -0.991; in assay [9], -0.641; in [10], -2.43 (inactive).

`COC(=O)[C@@]1(Cc2ccc(OC)cc2)[C@H]2c3cc(C(=O)N(C)C)n(CCF)c3C[C@H]2CN1C(=O)c1ccccc1`: the z-score in assay [1] was -0.444; in [2], -0.228; in assay [3], -0.0897; in [4] it was 0.841; in [5] it was -0.111; in assay [6] it was 1.49. Also, the z-score in assay [7] was 0.454 (inactive); in assay [8] it was -0.339; in assay [9] it was -1.55; in assay [10], -0.391 (inactive).
